# Among all 310,000 compounds or so, about 14,000 (4.5%) showed an effect of 50% or more. Effects have a minus sign here. The full list was thinned out, with strong results kept by preference.
# Biological target: human ether-à-go-go-related gene (hERG) potassium channel (human, UniProt Q12809)
# Assay: primary screen, population patch clamp on CHO cells stably expressing hERG; higher = less effect of the substance
# 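Also: peak tail current of the secondary pulse compared with the same well before compound.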
# Sequence of human ether-à-go-go-related gene (hERG) potassium channel (Q12809 whole entry, looked up): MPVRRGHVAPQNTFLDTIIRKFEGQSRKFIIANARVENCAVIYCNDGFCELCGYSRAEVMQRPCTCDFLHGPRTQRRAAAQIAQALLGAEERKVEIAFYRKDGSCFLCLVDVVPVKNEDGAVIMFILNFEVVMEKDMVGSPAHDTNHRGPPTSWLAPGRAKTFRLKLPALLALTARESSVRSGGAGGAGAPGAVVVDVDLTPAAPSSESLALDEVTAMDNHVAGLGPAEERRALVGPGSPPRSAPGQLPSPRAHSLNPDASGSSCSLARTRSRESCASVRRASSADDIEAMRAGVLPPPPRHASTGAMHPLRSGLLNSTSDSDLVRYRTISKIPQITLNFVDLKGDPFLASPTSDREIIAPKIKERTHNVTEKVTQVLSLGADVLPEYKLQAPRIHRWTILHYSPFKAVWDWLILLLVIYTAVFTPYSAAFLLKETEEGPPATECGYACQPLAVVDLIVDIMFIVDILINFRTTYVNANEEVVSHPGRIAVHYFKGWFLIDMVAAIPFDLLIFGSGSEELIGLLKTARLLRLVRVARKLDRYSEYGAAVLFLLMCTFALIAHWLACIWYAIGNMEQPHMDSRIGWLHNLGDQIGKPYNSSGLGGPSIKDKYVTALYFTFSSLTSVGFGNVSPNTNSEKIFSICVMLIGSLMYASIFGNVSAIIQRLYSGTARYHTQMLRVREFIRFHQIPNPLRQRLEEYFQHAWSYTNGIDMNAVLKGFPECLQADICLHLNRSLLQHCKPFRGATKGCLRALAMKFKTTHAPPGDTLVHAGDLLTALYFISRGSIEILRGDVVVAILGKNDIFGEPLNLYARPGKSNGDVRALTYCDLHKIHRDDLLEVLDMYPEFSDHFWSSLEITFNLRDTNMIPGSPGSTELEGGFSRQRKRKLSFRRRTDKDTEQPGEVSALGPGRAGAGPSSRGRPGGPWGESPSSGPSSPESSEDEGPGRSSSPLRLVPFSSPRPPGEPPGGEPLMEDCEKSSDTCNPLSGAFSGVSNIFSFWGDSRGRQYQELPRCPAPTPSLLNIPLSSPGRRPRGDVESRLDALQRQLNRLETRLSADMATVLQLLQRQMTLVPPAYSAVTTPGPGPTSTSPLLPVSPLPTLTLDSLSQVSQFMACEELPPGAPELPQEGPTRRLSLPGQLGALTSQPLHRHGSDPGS
row,SMILES,"hERG current change (%, negative = inhibition) at 10uM"
1,O=C(NC1CCCCCC1)c1cccnc1Sc1ccccc1,-15.4%
2,CCC(=O)c1c[nH]c(C(=O)NCCCn2ccnc2)c1,9.18%
3,COC(=O)CSc1nnc2n1C(C)(C)Cc1ccccc1-2,3.46%
4,CC(C)c1ncc(S(=O)(=O)c2ccc(C(F)(F)F)cn2)c(N)n1,11.6%
5,CC(=O)NCCn1c(SCC(=O)Nc2ccc(C)cc2)nc2ccccc2c1=O,5.81%
6,OCCN=C1CCCc2c1[nH]c1ccc(Cl)cc21,-18%
7,O=C(c1ccco1)N1CCN(C(=O)c2cc3c(s2)-c2ccccc2OC3)CC1,-63.9%
8,Cc1c(OCC(=O)NCCCn2ccnc2)ccc2c3c(c(=O)oc12)CCC3,-26.7%
9,CN(C)CCCNc1nc(-c2ccc(Cl)cc2)nc2ccccc12,-35.5%
10,O=C(N/N=C/c1cccs1)c1cccc(NC(=O)c2ccc(Cl)cc2)c1,7.57%
11,O=C(CN1C(=O)NC2(CCc3ccccc32)C1=O)c1ccccc1 (centres unmarked),15.1%
12,COc1ccc2cc(-c3[nH]ncc3CNCCn3nc(C)cc3C)ccc2c1,-63.2%
13,CC(C)(C)NC(=O)CSc1nnc(-c2ccco2)n1Cc1ccco1,-5.83%
14,CCC(C)NC(=O)Cn1nc(C(F)(F)F)c2c1CCC2 (centres unmarked),1.83%
15,COc1cc(NC(=O)CCN2CCN(C/C=C/c3ccccc3)CC2)cc(OC)c1,-69.3%
16,O=C(NCC1CCCO1)C1CCN(c2ccc(S(=O)(=O)N3CCCC3)cc2)CC1 (centres unmarked),-4.69%
17,CCOc1ccc(-c2nc(N)ncc2Oc2cccc(OC)c2)c(O)c1,6.7%
18,Cc1cc(OCC(=O)NC2CCN(Cc3ccccc3)CC2)c2c(C)cc(=O)oc2c1,-21.4%
19,Cc1ccc2sc(N3CCN(C(=O)C4=COCCO4)CC3)nc2c1C,-15.6%
20,COc1ccc(Cn2c(C)nc3ccc([N+](=O)[O-])cc3c2=O)cc1,-20%
21,O=C(NCCC(=O)N(Cc1ccco1)Cc1cccs1)c1ccc(Br)cc1,-58.7%
22,CC(/C=N/NC(=O)Cc1cccn1C)=C\c1ccco1,-13.1%
23,Cc1ccsc1S(=O)(=O)N1CCCC(CCC(=O)NCc2ccccc2F)C1 (centres unmarked),5.38%

row,SMILES,"hERG current change (%, negative = inhibition) at 10uM"
1,CCOC(=O)c1[nH]c2ccc(OC)cc2c1NC(=O)c1nonc1C,6.27%
2,S=C(Nc1ccc(Br)cc1)N1CCN(C2CCCCC2)CC1,-17.3%
3,CCN(CC)CCCNC(=O)c1cc(Nc2ccc(OC)cc2OC)nc2ccccc12,-36.1%
4,CCC(C)n1c(-c2ccco2)nc2nc3ccccc3nc21 (centres unmarked),-3.86%
5,CC1CCCC(C)N1C(=O)c1cc(F)c(F)cc1Cl (centres unmarked),16.1%
6,CCC(=O)N1N=C(c2cccs2)CC1c1ccc(OC)cc1 (centres unmarked),15.9%
7,COc1ccc(S(=O)(=O)N2CCN(C(=O)[C@H](Cc3ccccc3)NC(=O)c3ccco3)CC2)cc1,-28.6%
8,CCN(CC(=O)Nc1c(F)cccc1F)C(=O)CSc1nc2ccccc2o1,-1.64%
9,COc1cc2ccccc2cc1C(=O)Nc1cccnc1,-9.84%
10,CCCC(O)(c1ccc(OC)cc1)C(CN(C)C)c1ccccc1 (centres unmarked),-4.69%
11,CCc1ccc(CNC(=O)C2CCC(=O)N(CCc3ccc(Cl)cc3)C2)nc1 (centres unmarked),-67%
12,O=C(OCc1c(F)cccc1Cl)c1cnc2ccccc2n1,17.6%
13,COc1ccc(C(C(=O)NCc2ccc(F)cc2)N(Cc2cccnc2)C(=O)c2snc(C(N)=O)c2N)cc1 (centres unmarked),-62%
14,CN1CCN(C2CCCCC2NS(=O)(=O)c2ccccc2)CC1 (centres unmarked),9.24%
15,c1nc(N2CCOCC2)c2c3c(sc2n1)CCCC3,-7.14%
16,COc1ccc(N2C(=O)CC(N3CCN(c4ccccc4OC)CC3)C2=O)cc1 (centres unmarked),6.7%
17,COc1cccc(CN(C)CC(=O)NNC(=O)c2ccc(Cl)cc2)c1,-12.5%
18,CN(c1ccc(Cl)cc1)c1cc(=O)n(C)c2ccccc12,-51.8%
19,CCc1ccccc1OCCCCN1CCCC1.O=C(O)C(=O)O,-40%
20,CC1CCCN(CCC(=O)c2ccc(Br)cc2)C1.Cl (centres unmarked),-64.4%
21,CCOc1ccc2nc(N(Cc3ccccc3)C(=O)CCNC(C)=O)sc2c1,-61%
22,COCc1ccccc1C1=CC(=O)C[C@H](c2ccc(OC)cc2)C1,-12.3%
23,CCCCNC(=O)N1CCN(C/C=C/c2ccccc2)CC1,-29.9%

row,SMILES,"hERG current change (%, negative = inhibition) at 10uM"
1,COC(=O)C1=C(c2ccc(-c3ccccc3)c(F)c2)C[C@@H]2CC[C@H]1N2C(=O)NC(C)C,-16.8%
2,O=C(COc1ccccc1[N+](=O)[O-])N1CCC(Cc2ccccc2)CC1,-16.1%
3,Cc1cc(C)c(OCCOCCN2CCN(C)CC2)c(Cl)c1.O=C(O)C(=O)O,-5.21%
4,COc1ccc(-c2cc(C(=O)N3CCCC3)c3ccccc3n2)cc1OC,5.86%
5,Cc1nnc(NC(=O)CN2CCN(Cc3ccccc3Cl)CC2)s1,6.08%
6,CCOC(=O)c1cc(-c2ccc(F)cc2)n(CCC(=O)NC2CCN(Cc3ccccc3)CC2)c1C,-64.2%
7,Cc1c(CCOC(=O)C23CC4(C)CC(C)(CC(C)(C4)C2)C3)sc[n+]1CC(=O)c1ccccc1.[Br-],-19.5%
8,O=C(NCCCN1CCCC1=O)C(=O)NCC1OCCCN1S(=O)(=O)c1cc(F)ccc1F (centres unmarked),23.8%
9,COC(=O)c1c(C)[nH]c(C=O)c1-c1ccccc1,10.3%
10,N#Cc1ccc(C23CC4(C2)[C@H](CN(CC2CCCCC2)[C@@H]4c2ccccc2)C3c2ccccc2)cc1 (some centres unmarked),-13.6%
11,COc1ccc2c(c1)cc(C(=O)O)n2C,-6.02%
12,Cc1cc(NS(=O)(=O)c2ccc(NC(=O)CCc3ccccc3)cc2)no1,12.2%
13,Cc1ccc(S(=O)(=O)c2cc3c(=O)n4ccccc4nc3n(C)c2=N)cc1C,-2.47%
14,CCOC(=O)C1CCCN(C(=O)c2ccc(Cl)c(S(=O)(=O)N3CCCCC3)c2)C1 (centres unmarked),-13.8%
15,O=C(NCCCO)C(=O)Nc1cc2c3c(c1)CCN3C(=O)CC2,11.8%
16,CCOC(=O)Cn1c(CN2CCOCC2)nc2c1c(=O)[nH]c(=O)n2C,7.2%
17,COc1ccccc1CCNC(=O)CCC(=O)N1CC2C[C@@H](C1)Cn1c2cccc1=O,6.31%
18,CCOC(=O)C1CCCN(c2nc3ccccc3nc2C(C#N)C(=O)OC(C)C)C1 (centres unmarked),8.39%
19,CCS(=O)(=O)n1nc(-c2ccccc2)cc1N,7.55%
20,O=c1c2ccccc2nc(/C=C/c2ccccn2)n1-c1ccccc1,10.9%
21,COc1ccc(N2CCN(C(=O)c3ccc(Cl)c(S(=O)(=O)N4CCCC4)c3)CC2)cc1,-31.6%
22,CN(Cc1ccc(Cl)cc1)C(=O)c1cc(S(=O)(=O)N2CCOCC2)ccc1N1CCCC1,-72.8%
23,Cc1ccc(OCc2nc(C#N)c(N3CCCCC3)o2)cc1,-4.24%

row,SMILES,"hERG current change (%, negative = inhibition) at 10uM"
1,COc1ccccc1N1CCN(C(=O)c2ccccc2Oc2ccccc2)CC1,-25.7%
2,CC(=O)N1CCN=C1SCc1ccccc1,19.1%
3,CCOP(=O)(OCC)c1cc(C)c(O)c(C(C)(C)C)c1,-3.41%
4,COc1ccc2cc3cc(C(=O)NCCN4CCc5ccccc5C4)oc3nc2c1,-63.3%
5,Cc1nc2sc(C(=O)O)c(N)c2c2c1COC(C)(C)C2,9.19%
6,COc1ccccc1C(=O)N1CCN(Cc2nc(CC3CC3)no2)CC1,9.93%
7,CC(C)(C)n1nnnc1C(c1ccc(C(F)(F)F)cc1)N(Cc1ccc(F)cc1)Cc1ccco1 (centres unmarked),8.86%
8,CCN1CCN(C(=O)c2ccc(Cl)c(S(=O)(=O)N3CCOCC3)c2)CC1,-0.549%
9,CCNC(=S)NNC(=O)Cn1c(=O)c2c(ncn2CCOC)n(Cc2ccccc2)c1=O,15.3%
10,Cc1ccoc1C(=O)NCCNc1ccc(Cl)cc1[N+](=O)[O-],-30.5%
11,COc1ccc(C(=O)N/N=C/c2sc(=O)n(Cc3cccc(C(=O)O)c3)c2Cl)cc1,-1.9%
12,O=C(CSc1nnc(-c2ccco2)n1Cc1ccccc1)c1ccccc1,-18.4%
13,O=C(NC1CCCCC1)NC1C2CC3CC(C2)CC1C3 (centres unmarked),-6.14%
14,Cc1cccc(CS(=O)(=O)Cc2ccc(C(=O)O)o2)c1,16.5%
15,O=C(/C=C/c1ccccc1)NCC1(c2ccccc2)CCOCC1,-9.11%
16,FC(F)(F)c1cc(-c2ccco2)nc(N2CCN(c3ccccc3)CC2)n1,1.67%
17,OCCC1CN(Cc2cccn2-c2cccnc2)CCN1Cc1ccccc1 (centres unmarked),-42.4%
18,COc1cccc(-c2ncc3ccccn23)c1.O=C(O)C(=O)O,-5%
19,COc1ccc(-c2cc(=O)oc3cc(OCC(=O)NCCCn4ccnc4)ccc23)cc1,-65.4%
20,CCOC(=O)CN(C(=O)CSc1nnc(Cc2ccccc2)n1-c1ccc(C)cc1)c1ccccc1,-59.2%

# Source: paper PMC4336329 (PLoS ONE, 2015)
